PubChem BioAssay
Calls of active or inactive are those of the source.

Columns and labels:
[1] = A549 cell viability effects, profiling panel, calcein-AM fluorescence, 48 h, basal (AID 1162); conditions: higher = more signal
[2] = adipocyte viability effects, profiling panel, cell-based, 3T3-L1 adipocytes, calcein-AM fluorescence, 48 h, basal (AID 1163); conditions: 3T3-L1 adipocytes viability, higher = more signal
[3] = HepG2 cell viability effects, profiling panel, calcein-AM fluorescence, 48 h, basal (AID 1164); conditions: higher = more signal
[4] = MM1S cell viability effects, profiling panel, calcein-AM fluorescence, 48 h, basal (AID 1165); conditions: higher = more signal;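 further: viability of MM1S multiple myeloma cells under basal unstimulated conditions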
[5] = basal RPMI8226 viability, no added stimulus, profiling panel, cell-based, calcein-AM fluorescence, 48 h, PK04 Diversity Set (AID 1166); conditions: RPMI8226 myeloma viability, higher = more signal;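 further: cells grown under basal conditions without added stimulus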
[6] = basal HepG2 mitochondrial membrane potential changes, profiling panel, cell-based, JC-1 fluorescence, 24 h, 100 nL compound (AID 1167); conditions: higher = more signal
[7] = basal 3T3-L1 adipocyte mitochondrial potential changes, profiling panel, cell-based, JC-1 fluorescence, 3T3-L1 adipocytes, 24 h, 100 nL compound (AID 1168); conditions: JC-1 mitochondrial fluorescence, higher = more signal, called active from +8 up or from −8 down
[8] = basal RPMI8226 mitochondrial membrane potential changes, profiling panel, cell-based, JC-1 fluorescence, 24 h, 100 nL compound (AID 1169); conditions: RPMI8226 myeloma, JC-1 mitochondrial potential fluorescence, higher = more signal
[9] = basal MM1S mitochondrial membrane potential changes, profiling panel, cell-based, JC-1 fluorescence, 24 h, 100 nL compound (AID 1170); conditions: higher = more signal
[10] = A549 lung cancer cell viability effects, profiling panel, resazurin fluorescence, 24 h, PK04 Diversity Set (AID 1171); conditions: higher = more signal, called active from +8 up or from −8 down
Further: test concentration not given here.

Row | Compound | z-score [1] | z-score [2] | z-score [3] | z-score [4] | z-score [5] | z-score [6] | z-score [7] | z-score [8] | z-score [9] | z-score [10]
1 | [N-]=[N+]=Nc1ccccc1C[C@]1(C(=O)O)COC(c2ccc(OCCCO)cc2)=N1 | -0.118 | 0.909 | 0.215 | -0.0932 | -0.747 | -0.253 | -1.19 (inactive) | -0.329 | 0.529 | -0.98 (inactive)
2 | CC(C)NC(=O)[C@@]1(C)c2ccccc2C(=O)N(Cc2ccc(OC(F)(F)F)cc2)[C@H]1c1ccc(CO)cc1 | -0.692 | 1.08 | 0.0903 | -0.0831 | -0.676 | 2.05 | -0.682 (inactive) | -0.547 | -1.67 | -0.0752 (inactive)
3 | COCCOC(=O)N1C(=O)[C@@]2(c3ccccc31)[C@H](c1ccc(O)cc1)N1[C@H](c3ccccc3)[C@H](c3ccccc3)OC(=O)[C@H]1[C@@H]2C(=O)N1CCN(c2ncccn2)CC1 | -0.402 | 1.26 | -0.611 | -0.62 | -0.42 | -0.238 | -0.685 (inactive) | 0.199 | 0.0293 | 0.233 (inactive)
4 | CC1CC/C=C\[C@H]2OC34C=CCN(c5ccc(Cl)cc5)C(=O)[C@H]3N(C(C)CO)C(=O)[C@]4(C)C2C(=O)O1 (stereo not given in full) | 0.924 | -0.761 | 1.24 | 1.31 | 0.37 | 0.807 | -0.29 (inactive) | -0.0845 | -0.723 | 0.0378 (inactive)
5 | O=C(C1N=C(c2ccc(OCCCO)cc2)N(c2ccccc2)O1)N1CCCCC1 (stereo not given) | 0.775 | 0.936 | 0.772 | 0.301 | 0.609 | 0.223 | -0.716 (inactive) | -0.779 | -0.313 | 1.07 (inactive)
6 | CCCCC[C@H]1OC[C@@]23C=C(Br)[C@@H](CC12)[C@@]1(CO1)C3=O (stereo not given in full) | 0.433 | -0.0037 | -0.424 | -2.8 | -1.5 | -1.76 | -0.498 (inactive) | -0.314 | -0.824 | -0.612 (inactive)
7 | COc1ccccc1CN1C(=O)c2ccccc2[C@](Cc2ccccc2I)(C(=O)O)[C@@H]1c1ccc(CO)cc1 | 1.14 | -1.03 | 0.235 | -0.616 | -1.7 | -0.199 | -0.205 (inactive) | -0.151 | -0.177 | -0.17 (inactive)
8 | CC1CC/C=C\[C@H]2OC34C=CCN(C(C)(C)C)C(=O)[C@H]3N(CCCCCO)C(=O)[C@@H]4C2C(=O)O1 (stereo not given in full) | 0.0683 | 0.525 | 0.0474 | 0.719 | -0.561 | -0.589 | -0.226 (inactive) | 0.592 | -0.203 | -0.146 (inactive)
9 | C=C(COC)/C(=C/C[C@H](OC(=O)c1ccncc1)c1ccccc1OCCO)c1cc(C(=O)OC)ccc1OC | -0.0954 | 0.0589 | -0.0472 | -3.34 | -1.58 | 1.94 | -0.658 (inactive) | -0.596 | -0.159 | 0.315 (inactive)
10 | CN1C(=O)C2C=CC(C(O)c3cccn3C)N(Nc3ccc([N+](=O)[O-])cc3[N+](=O)[O-])C2C1=O (stereo not given) | -0.49 | -1.35 | -0.678 | -2.1 | 0.16 | -1.58 | -1.16 (inactive) | 0.647 | -0.0962 | -1.03 (inactive)
11 | Cc1ccccc1C(O)C1C=CC2C(=O)NC(=O)C2N1Nc1ccccn1 (stereo not given) | -0.251 | -1.09 | -0.823 | -0.0706 | -0.729 | -0.831 | -0.654 (inactive) | 0.551 | 0.365 | -1.02 (inactive)
12 | CCOC(=O)C[C@H]1[C@H](OC(=O)c2ccc(C(=O)c3ccccc3)cc2)[C@@H](NC(=O)CC(C)C)c2cc(OCCCO)ccc2N1C(=O)c1ccccc1 | -1.43 | -0.408 | -0.0606 | 0.0631 | -1.11 | 1.49 | 0.275 (inactive) | 0.52 | 0.242 | 0.256 (inactive)
13 | C=CCNC(=O)[C@@H]1[C@H]2C(=O)O[C@H](c3ccccc3)[C@H](c3ccccc3)N2[C@H](c2ccc(OCCO)cc2)[C@@]12C(=O)N(C(=O)OCCOC)c1ccc(C#Cc3ccc(OC)cc3)cc12 | -0.528 | 0.786 | -0.834 | -0.845 | -1.32 | -0.638 | 0.8 (inactive) | -0.813 | -0.82 | 0.927 (inactive)
14 | CC[C@@H]1C=C(C(=O)O)[C@H](c2ccc(C#N)cc2)N1S(=O)(=O)c1ccc(C)cc1 | -0.484 | -0.364 | -1 | 0.492 | -0.95 | -0.968 | -0.552 (inactive) | 0.875 | -1.06 | -0.858 (inactive)
15 | C=CCC(OC(C)=O)[C@@H]1[C@@H](N(Cc2ccc(-c3ccccc3)cc2)C(=O)c2ccc(-c3ccccc3)cc2)c2cc(OCCCO)ccc2N1C(=O)c1ccc2ccccc2c1 (stereo not given in full) | -0.77 | 0.676 | 0.313 | -0.531 | -0.685 | 1.42 | -0.645 (inactive) | 0.795 | 0.563 | 0.204 (inactive)
16 | CCCCC=C[C@@H](NC(=O)OCc1ccccc1Cl)c1ccccc1 | -1.28 | -1.2 | -0.661 | -0.919 | -0.871 | 0.359 | -0.337 (inactive) | -0.623 | -1.03 | 0.297 (inactive)
17 | COc1ccc(C#Cc2ccc3c(c2)[C@]2(C(=O)N3)[C@H](c3ccc(O)cc3)N3[C@H](c4ccccc4)[C@H](c4ccccc4)OC(=O)[C@H]3[C@@H]2C(=O)Nc2nc3ccccc3s2)cc1 | 0.453 | 1.89 | -0.0578 | -1.4 | -2.6 | -2.28 | 0.0579 (inactive) | -0.429 | 0.0506 | -1.21 (inactive)
18 | COc1ccc(CCNC(=O)[C@@]2(c3ccc([N+](=O)[O-])cc3)CC(=O)N(C3CCCCC3)[C@@H]2c2ccc(CO)cc2)cc1 | 2.41 | 0.414 | 1.12 | 0.547 | 0.841 | 2.85 | -0.171 (inactive) | 0.562 | 0.954 | 1.28 (inactive)
19 | O=C1NC(=O)C2C1C=CC(C(O)c1ccco1)N2Nc1ccc(Cl)cc1Cl (stereo not given) | -0.396 | -0.792 | -1.16 | -1.57 | -0.941 | -1.96 | -0.298 (inactive) | -0.977 | -0.218 | -2.08 (inactive)
20 | C#CCN([C@@H](Cc1ccccc1)C(=O)OC)[C@@H](/C=C/C1CC1)[C@H](O)Cc1ccccc1 | -1.03 | -0.347 | -1.38 | -3.12 | -2.25 | 0.993 | -0.21 (inactive) | -1.03 | -1.51 | 2.25 (inactive)
21 | CCOC(=O)C1=C[C@@H](c2ccccc2)N(S(=O)(=O)c2ccc(C)cc2)[C@H]1c1ccc(OC)cc1 | -0.841 | -0.0112 | -0.157 | -0.62 | -0.926 | 1.03 | -0.708 (inactive) | 0.692 | -0.441 | 1.63 (inactive)
22 | COCCCNC(=O)[C@@H]1c2ccccc2C(=O)N(C(C)C)[C@H]1c1ccc(CO)cc1 | 0.0112 | 0.534 | -0.244 | -0.288 | -0.0405 | -0.106 | -0.409 (inactive) | -0.0966 | 0.942 | 0.167 (inactive)
23 | CCOC(=O)C[C@H]1[C@H](OC(=O)Cc2ccc3c(c2)OCO3)[C@@H](NC(=O)C2CCCCC2)c2cc(OCCCO)ccc2N1C(=O)c1ccccc1 | 1.99 | -0.193 | -0.0568 | 0.567 | -0.354 | 1.69 | 0.247 (inactive) | 0.0348 | 0.137 | 0.745 (inactive)
24 | COC(=O)[C@@H]1N=C(c2ccc(OCCCO)cc2)O[C@@H]1C | 0.0963 | -0.317 | 0.958 | 0.916 | -0.086 | 0.5 | 0.797 (inactive) | -0.155 | -1 | -0.155 (inactive)
25 | CC(C)(C)OC(=O)CC[C@@]1(C(=O)NCC(O)CO)N=C(c2ccc(OCCCO)cc2)O[C@@H]1c1ccccc1CN=[N+]=[N-] (stereo not given in full) | 1.25 | 0.478 | -0.0162 | -0.217 | -0.34 | 0.0542 | 0.0122 (inactive) | -0.418 | 1.12 | 0.0255 (inactive)
26 | CC#CCO[Si](C#Cc1ccccc1)(C(C)C)C(C)C | -0.511 | -0.458 | -0.175 | -0.806 | -1.83 | -1.51 | -0.628 (inactive) | -0.845 | -1.3 | -0.537 (inactive)
27 | CO[C@H]1O[C@H](CO)[C@@H](OC(=O)Nc2ccc3c(c2)OCO3)[C@H](OC(=O)Nc2ccc3c(c2)OCO3)[C@@H]1OC(=O)Nc1ccc2c(c1)OCO2 | -0.077 | 0.0003 | -0.797 | -1.89 | -1.84 | -1.14 | -0.13 (inactive) | -0.538 | -0.357 | -0.333 (inactive)
28 | C=CCN1C(=O)[C@]2(CCC(=O)OC(C)(C)C)N=C(c3ccc(OCCCO)cc3)O[C@@H]2c2ccccc21 | -0.656 | 1.79 | -1.74 | -3.56 | -4.05 | -1.45 | 4.11 (inactive) | -1.05 | -2.81 | -2.21 (inactive)
